# Experimental data published in PubChem BioAssay (NCATS).
# A number with no mark means an inactive call. Calls come from the whole dose curve; as a rule, active = well fitted inhibition curve with a large enough effect; inconclusive = small, poorly fitted or top-dose-only effect; inactive = flat fitted curve, though single readings scatter.
# System: Nanoluciferase (engineered Oplophorus gracilirostris luciferase)
# Assay: Primary Nanoluciferase (NLuc) qHTS assay for identification of artifact compounds. (AID 1845222);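 note: 0% = DMSO and -100% = no enzyme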
# Details: NLuc-conditioned medium, Nano-Glo luminescence, 5 min; series mostly up to 54.1 µM; activity, negative = inhibition: at the top concentration
# Method in brief: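 Diluted conditioned medium from NLuc-expressing S16 cells treated with compounds for 15 min at room temperature, then Nano-Glo substrate added; luminescence read after 5 min. Percent inhibition versus no-enzyme and DMSO controls fitted to 4-parameter Hill equation.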
row,Compound,"activity, negative = inhibition"
1,COc1cc(O)cc2c1C(=O)OC(C)C2 (configuration not stated),-2.58%
2,C=C1CC[C@]2(C(=O)O[C@@H]3O[C@H](CO)[C@@H](O)[C@H](O)[C@H]3O)CC[C@]3(C)C(=CCC4[C@@]5(C)C[C@H](O)[C@@H](O[C@@H]6O[C@H](C(=O)O)[C@@H](O)[C@H](O)[C@H]6O)[C@](C)(C=O)C5CC[C@]43C)C2C1 (some centres not stated),1.82% [at 11.6 µM]
3,C/C=C/C=C/C(O)=C1/C(=O)[C@]2(C)C(=O)[C@@](C)(O)[C@H]1[C@H]([C@@]1(C)OC(=O)C(C)=C1O)[C@H]2C(=O)CC/C=C/C,-1.2% [at 25.7 µM]
4,C[C@@H]1O[C@@H](O[C@H]2[C@H](O)[C@@H](O[C@@H]3O[C@H](CO)[C@H](O)[C@H](O)[C@H]3O)[C@H](O[C@H]3CC[C@@]4(C)C(CC[C@]5(C)C4CC=C4[C@@H]6CC(C)(C)CC[C@]6(C(=O)O[C@@H]6O[C@H](CO)[C@@H](O)[C@H](O)[C@H]6O)CC[C@]45C)C3(C)C)O[C@@H]2C(=O)O)[C@H](O)[C@H](O)[C@H]1O (some centres not stated),2.46% [at 11.6 µM]
5,CC1(C)CC[C@]2(C(=O)O[C@@H]3O[C@H](CO[C@@H]4O[C@H](CO)[C@@H](O)[C@H](O)[C@H]4O)[C@@H](O)[C@H](O[C@@H]4O[C@H](CO)[C@@H](O)[C@H](O)[C@H]4O)[C@H]3O)CC[C@]3(C)C(=CCC4[C@@]5(C)CC[C@H](O[C@@H]6OC[C@@H](O)[C@H](O)[C@H]6O)[C@@](C)(C(=O)O)C5CC[C@]43C)[C@@H]2C1 (some centres not stated),1.63% [at 11.6 µM]
6,CCCC/C=C\CCCCCc1cc(=O)c2ccccc2n1C,-3.58%
7,C=C1C(O)C(O)C2(CC3C(C)=CCC4C(C)(C(=O)O)CCCC34C)OC2C1O (configuration not stated),-0.83%
8,CC1OC(OC2C(OC(=O)[C@]34CCC(C)(C)C[C@H]3C3=CCC5[C@@]6(C)CC[C@H](OC7OC(C(=O)O)C(O)C(O)C7O)C(C)(C)C6CC[C@@]5(C)[C@]3(C)CC4O)OC(CO)C2O)C(O)C(O)C1OC1OCC(O)C(O)C1O (some centres not stated),0% [at 11.6 µM]
9,O=C(Nc1ccccc1)Nc1ccc(-c2ccc(C(=O)C3CCCC3C(=O)O)cc2)cc1 (configuration not stated),0%
10,COCc1c(O)c(C(=O)O)c(C)c2c1OC(=O)c1c(C)cc(O)c(CO)c1O2,-19.4%
11,CCCC1=CC2=C(CO1)C(=O)C(C)(O)C(OC(=O)c1c(C)cc(OC)cc1O)C2 (configuration not stated),0.717% [at 25.7 µM]
12,CC1(C)CCC[C@]2(C)C1CC=C(CO)[C@H]2CC/C(=C/CO)CO (some centres not stated),-0.193%
13,CCOC(=O)C(CCc1ccccc1)NC1CCCN2CCCC(C(=O)O)N2C1=O (configuration not stated),4.57%
14,OCC(O)C(c1c[nH]c2ccccc12)c1c[nH]c2ccccc12 (configuration not stated),-0.866%
15,C=C(CC/C=C(\C)C(=O)O)C1(O)CC=C(C)CC1 (configuration not stated),-0.467%
16,CC1(C)CC[C@]2(C(=O)O[C@@H]3O[C@H](CO[C@@H]4O[C@H](CO)[C@@H](O)[C@H](O)[C@H]4O)[C@@H](O)[C@H](O[C@@H]4O[C@H](CO)[C@@H](O)[C@H](O)[C@H]4O)[C@H]3O)[C@H](O)C[C@]3(C)C(=CCC4[C@@]5(C)CC[C@H](O[C@@H]6OC[C@@H](O)[C@H](O)[C@H]6O)[C@@](C)(C(=O)O)C5CC[C@]43C)[C@@H]2C1 (some centres not stated),-3.16% [at 11.6 µM]
17,C/C=C1\[C@H](O[C@@H]2O[C@H](CO)[C@@H](O)[C@H](O)[C@H]2O)OC=C(C(=O)OCCc2ccc(O)cc2)[C@H]1CC(=O)OCCc1ccc(O)cc1,-0.872% [at 25.7 µM]
18,COc1ccc(CCC(=O)c2c(O)cc(O[C@@H]3O[C@H](CO)[C@@H](O)[C@H](O)[C@H]3O[C@@H]3O[C@@H](C)[C@H](O)[C@@H](O)[C@H]3O)cc2O)cc1O,0.836%
19,CC1(C)CC[C@]2(C(=O)O)CC[C@]3(C)C(=CCC4[C@@]5(C)CC[C@H](O[C@@H]6O[C@H](C(=O)O)[C@@H](O)[C@H](O[C@@H]7O[C@H](CO)[C@H](O)[C@H](O)[C@H]7O)[C@H]6O[C@@H]6O[C@H](CO)[C@@H](O)[C@H](O)[C@H]6O)C(C)(C)C5CC[C@]43C)[C@@H]2C1 (some centres not stated),-1.21% [at 6.45 µM]
20,CC[C@H](C)[C@H](NC(=O)[C@H](Cc1ccc(O)cc1)NC(=O)[C@@H](N)C(C)C)C(=O)N[C@@H](Cc1cnc[nH]1)C(=O)N1CCC[C@H]1C(=O)N[C@@H](Cc1ccccc1)C(=O)O,2.76% [at 6.45 µM]
21,C=CC(C)(CCC=C(C)C)O[C@@H]1O[C@H](CO)[C@@H](O)[C@H](O)[C@H]1O (some centres not stated),3.84%
22,CC1(C)CC[C@]2(C(=O)O[C@@H]3O[C@H](CO)[C@@H](O)[C@H](O)[C@H]3O)CC[C@]3(C)C(=CCC4[C@@]5(C)C[C@H](O)[C@H](O[C@@H]6O[C@H](C(=O)O)[C@@H](O)[C@H](O)[C@H]6O)[C@@](C)(CO)C5CC[C@]43C)C2C1 (some centres not stated),1.06% [at 11.6 µM]
